PubChem BioAssay (NCI)
About 79,000 compounds went through this panel and 15% of them were active in at least one assay; those are over-represented in the sample as a whole. Calls of active or inactive are those of the source. Cut-off read from the data, not from the text of the source: active = growth inhibition above about 70%; inactive = the rest.

test: NCI Yeast Anticancer Drug Screen. Data for the mlh1 rad18 strain (AID 175); details: S. cerevisiae mlh1 rad18 strain growth inhibition; at 50.0 µM; stronger effect = higher value
How it was run: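 Vehicle-treated cultures served as the reference for growth inhibition in a yeast strain carrying DNA damage repair alterations exposed to each compound.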

Compound	growth inhibition
Cc1cn(C2CC(O)C(CO)O2)c(=O)nc1NC1CC1 (stereo not given)	3.15% (inactive)
CNCSc1ccccc1	-1.45% (inactive)
Cc1ccc(NC(=S)NC(Cc2ccccc2)c2ccccc2)cc1 (stereo not given)	85.2% (active)
CC(=O)NS(=O)(=O)c1ccc(NC(=O)COC(=O)c2cccc3c(=O)c4ccccc4[nH]c23)cc1	-23.6% (inactive)
Cc1ccc(CNC2=C(Cl)C(=O)c3ccccc3C2=O)cc1C	97.2% (active)
Cc1ccc(Cl)c2c1C(=O)c1ccccc1C2=O	23.9% (inactive)
NC(=O)/C(=C\c1ccncc1)c1cccc2ccccc12	-7.05% (inactive)
CC(=O)OCC1OC(n2nc(/C=C/c3ccccc3)c(=O)n(-c3ccccc3)c2=S)C(OC(C)=O)C(OC(C)=O)C1OC(C)=O (stereo not given)	31.9% (inactive)
COC1(OC)C(c2ccc(Cl)cc2)C(C#N)(C#N)C1(OC)OC (stereo not given)	-7.45% (inactive)
N=C(N)S/C=C/C(=O)O	-19.6% (inactive)
Clc1ccc(/C=N/c2ccccn2)cc1	-31.1% (inactive)
Clc1nnc(Cl)c2ncccc12	-1.75% (inactive)
O=C(NN=C1CCCCC1)c1ccccc1	0.2% (inactive)
Clc1ccc2c(N3CCC(CCC4CCN(c5ncnc6cc(Cl)ccc56)CC4)CC3)ncnc2c1	-14.2% (inactive)
CCOC(=O)Nc1cc2c(c(N)n1)N=C(CN(C)c1ccccc1)CN2	30.3% (inactive)
NCCCN(CCO)CCO	-20.4% (inactive)
Nc1nc(Cl)nc(Nc2ccc(-c3cc4ccc(-c5ncc[nH]5)cc4[nH]3)cc2)n1	62.6% (inactive)
CCCC(C(C)=O)C(C)=O	-4.25% (inactive)
O=C(O)C(CSC(c1ccccc1)(c1ccccc1)c1ccccc1)NSc1ccccc1[N+](=O)[O-] (stereo not given)	97.8% (active)
Cc1ccc(-c2cc(-c3ccco3)nc(N)n2)o1	1.75% (inactive)

Compound	growth inhibition
O=C(c1cc(O)c(O)c(O)c1)c1ccc(O)c(O)c1O	32.8% (inactive)
CC(=O)Nc1ccc(/C=C/C(=O)c2sc(-c3cccnc3)nc2C)cc1	29.3% (inactive)
COC(=O)c1cc(Cl)c(C(=O)OC)cc1Cl	8.6% (inactive)
CN1CCCc2cccc(NC(=O)C3CCCNC3=O)c21 (stereo not given)	9.75% (inactive)
O=C(O)C1Cc2c([nH]c3ccccc23)C(CCCCO)N1 (stereo not given)	-11.3% (inactive)
CCN(CC)CCNC(=O)c1ccccc1NC(=O)C(=O)Nc1ccccc1C(=O)NCCN(CC)CC	-41.6% (inactive)
CO[C@@H]1C=C[C@@]23c4cc5c(cc4CN(C[C@@H]2O)[C@H]3C1)OCO5	-59.4% (inactive)
COc1c(Cl)cc(Cl)c(C)c1C(C)C(=O)O (stereo not given)	10.9% (inactive)
O=C(O)c1c(Cl)c(Cl)c(Cl)c(Cl)c1C(=O)Nc1cccc(C(F)(F)F)c1	-14.7% (inactive)
COc1nc(SC)nc2c1cnn2C1OC(C(O)CO)C(OC)C1O (stereo not given)	16.3% (inactive)
Cc1ccc(S(=O)(=O)N2CCSCCN(S(=O)(=O)c3ccc(C)cc3)CCN(S(=O)(=O)c3ccc(C)cc3)CC2)cc1	-18.4% (inactive)
CN(C)NC(=O)Oc1ccc(Cl)cc1	2.75% (inactive)
Cc1cc(C)c(NC(=O)CC#N)cc1C	-6.6% (inactive)
CC(=O)OC1CC2CC1C1C=CCC21 (stereo not given)	0.65% (inactive)
O=[N+]([O-])c1ccccc1C=Nc1ccc2nc(SCc3ccccc3)sc2c1	-16.8% (inactive)
Cc1ccc(C(=O)c2ccc(O)cc2)cc1	-14.2% (inactive)
N/N=C1\C(=O)N(Cc2ccccc2)C(=O)C1C(=O)NCc1ccccc1 (stereo not given)	3.5% (inactive)
CCN(CC)C(COC(=O)Nc1ccccc1)COC(=O)Nc1ccccc1	3.05% (inactive)
COC(=O)C(=O)C(C(=O)C(=O)Nc1cccc(OC)c1)c1nc2ccc(Cl)cc2[nH]c1=O (stereo not given)	-25.6% (inactive)
O=c1nc(NC2CC2)ccn1C1OC(CO)C(O)C1O (stereo not given)	-20.9% (inactive)
